# From the supplement of paper PMC6897291
# System: RIVA
# Assay: growth inhibition by drug alone (1 - RLU/untreated control) (fraction); higher = stronger inhibition
# Conditions: 10 nM; time (day): 3; 177Lu-lilotomab satetraxetan 0 ug/ml
# Summary of the method: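 With or without 18 h pretreatment by a radiolabelled anti-CD37 antibody conjugate (~600 MBq/mg; 0.5 µg/ml RIVA, 1 µg/ml U-2932), RIVA and U-2932 cells were washed and plated at 3,000 cells/well. Pre-printed compound doses were 10/100 nM for RIVA and 10/1,000 nM for U-2932. Growth inhibition uses RealTime-Glo RLU relative to the untreated no-drug wells. The calculation is 1 − RLU/mean of 48 such wells per plate, with reads daily from day 3 after 1 h at 37°C.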
row,SMILES,growth inhibition by drug alone
1,CNCc1ccc(-c2[nH]c3cc(F)cc4c3c2CCNC4=O)cc1,-0.0585
2,O=C(O)c1ccc(-c2c[nH]c3ncc(-c4ccccc4)cc23)cc1C1CCCC1,-0.0813
3,CC(=O)c1c(C)c2cnc(Nc3ccc(N4CCNCC4)cn3)nc2n(C2CCCC2)c1=O,-0.0338
4,CCN(CC)CCCCNc1ncc2cc(-c3cc(OC)cc(OC)c3)c(NC(=O)NC(C)(C)C)nc2n1,-0.21
5,CCC(C)(C)C(=O)O[C@H]1C[C@@H](C)C=C2C=C[C@H](C)[C@H](CC[C@@H]3C[C@@H](O)CC(=O)O3)[C@H]21 [Simvastatin (Zocor)],-0.198
6,CC[C@H](Nc1ncnc2[nH]cnc12)c1nc2cccc(F)c2c(=O)n1-c1ccccc1,-0.102
7,CC(C=CC(=O)NO)=CC(C)C(=O)c1ccc(N(C)C)cc1 (stereo not drawn) [Trichostatin A (TSA)],0.0108
8,COc1ccc2c3n(c(=NC(=O)c4cccnc4)nc2c1OC)CCN3,0.159
9,NC(=O)c1ccc(-c2nc(-c3ccccn3)c(-c3ccc4c(c3)OCO4)[nH]2)cc1,0.151
10,CNC(=O)c1cc(Oc2ccc(NC(=O)Nc3ccc(Cl)c(C(F)(F)F)c3)c(F)c2)ccn1 [Regorafenib (BAY 73-4506)],0.0302
11,Cc1cnc(Nc2ccc(OCCN3CCCC3)cc2)nc1Nc1cccc(S(=O)(=O)NC(C)(C)C)c1,-0.231
12,CCOc1ccc(Nc2nc(-c3c(C)nc4ccccn34)cs2)cc1,0.0293
13,CC(C)C[C@H](NC(=O)[C@H](Cc1ccccc1)NC(=O)c1cnccn1)B(O)O [Bortezomib (Velcade)],0.923
